Results from PubChem BioAssay (Tox21).
“And” between values parts separate entries of the source, which are not always exact repeats. Equal entries are not always repeated. Records with an inconclusive call do not appear. A structure can be active in one record and inactive in another. The source made the active and inactive calls. Unless noted, calls come from the whole dose curve; as a rule, active = well fitted curve in the direction sought with a large enough effect in the repeat runs; inconclusive = weak or mixed curves; inactive = no such curve, though single readings can be large; an effect the other way counts as inactive or inconclusive.

What was measured:
[1] = qHTS assay to identify small molecule antagonists of the thyroid receptor (TR) signaling pathway - cell viability counter screen (AID 743064); note: nearly all actives have a fitted effect of over 50% in size; note: potency is the fitted concentration of half-maximal effect
Procedure, shortened: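 In rat pituitary GH3.TRE-Luc reporter cells co-exposed to compound and 1 nM T3 for 23.5 h, cytotoxicity was assessed with CellTiter-Fluor in the same wells, read by fluorescence.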

[2] = qHTS assay to identify small molecule antagonists of the thyroid receptor (TR) signaling pathway (AID 743065); note: nearly all actives have a fitted effect of over 55% in size; note: potency is the fitted concentration of half-maximal effect
Procedure, shortened: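 GH3.TRE-Luc rat pituitary cells carrying two TR response elements driving luciferase were plated for 4 h, given compound plus 1 nM T3 (final), and incubated 23.5 h at 37 C. ONE-Glo luminescence measured reporter inhibition; CellTiter-Fluor fluorescence tracked cytotoxicity.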

[3] = test system: thyroid hormone receptor (rat, GH3 cells); assay: qHTS assay to identify small molecule agonists of the thyroid receptor (TR) signaling pathway (AID 743066; calls by dose curve)
[4] = molecular target: Estrogen receptor (Homo sapiens) (UniProt P03372); assay: qHTS assay to identify small molecule antagonists of the estrogen receptor alpha (ER-alpha) signaling pathway (AID 743069; active = well fitted curve in the direction sought with a large enough effect in the signal ratio in the repeat runs, not every such curve was filed as active; the % refers to the signal ratio; note: potency is the fitted concentration of half-maximal effect)
Procedure, shortened: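 A 17beta-estradiol challenge was applied right after compound transfer to ER-alpha-UAS-bla HEK293 cells previously kept in charcoal-stripped serum. Plates stood 18 hr at 37C and 5% CO2; fluorescence was read following 2 hr FRET substrate loading at room temperature.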

[5] = molecular target: Estrogen receptor (Homo sapiens) (UniProt P03372); assay: qHTS assay to identify small molecule agonists of the estrogen receptor alpha (ER-alpha) signaling pathway (AID 743075; calls by dose curve;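 note: HEK293 GripTite cells with ER-alpha and UAS-driven beta-lactamase reporter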)
[6] = molecular target: Estrogen receptor (Homo sapiens) (UniProt P03372); assay: qHTS assay to identify small molecule agonists of the estrogen receptor alpha (ER-alpha) signaling pathway using the BG1 cell line (AID 743079); note: nearly all actives have a fitted effect of over 20% in size; note: potency is the fitted concentration of half-maximal effect
[7] = qHTS assay to identify small molecule antagonists of the estrogen receptor alpha (ER-alpha) signaling pathway using the BG1 cell line (AID 743080; calls by dose curve;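 note: BG1 cells stimulated with 17beta-estradiol alongside compound; series mostly up to about 70 µM; nearly all actives have a fitted effect of over 25% in size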)
Procedure, shortened: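 Luciferase inhibition measured with ONE-Glo after 30 min at RT in BG1Luc4E2 cells given test compounds and 17beta-estradiol for 21.5 h at 37 C; CellTiter-Fluor viability read in the same wells beforehand.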

[8] = qHTS assay to identify small molecule antagonists of the estrogen receptor alpha (ER-alpha) signaling pathway using the BG1 cell line - cell viability counter screen (AID 743081);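 note: compound given together with 17beta-estradiol as the ER stimulus; nearly all actives have a fitted effect of over 45% in size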; note: potency is the fitted concentration of half-maximal effect
Aromatase (Homo sapiens) = Aromatase (Homo sapiens) (UniProt P11511); assay: qHTS assay to identify aromatase inhibitors (AID 743083); note: nearly all actives have a fitted effect of over 55% in size; note: potency is the fitted concentration of half-maximal effect
[9] = qHTS assay to identify aromatase inhibitors - cell viability counter screen (AID 743084);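 note: cells stimulated with testosterone during compound exposure; nearly all actives have a fitted effect of over 55% in size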; note: potency is the fitted concentration of half-maximal effect
[10] = molecular target: Aryl hydrocarbon receptor (Homo sapiens) (UniProt P35869); assay: qHTS assay to identify small molecule that activate the aryl hydrocarbon receptor (AhR) signaling pathway (AID 743085);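 note: HG2L7.5c1 human HepG2 liver cells with stably integrated DRE-driven firefly reporter; series mostly up to about 70 µM; nearly all actives have a fitted effect of over 15% in size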
Procedure, shortened: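 AhR agonist activity is inferred from enhanced light output of a DRE-controlled firefly luciferase reporter in HepG2 cells, measured with ONE-Glo following 24 h treatment at 37C.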

[11] = qHTS assay to identify small molecule that activate the aryl hydrocarbon receptor (AhR) signaling pathway - cell viability counter screen (AID 743086); note: nearly all actives have a fitted effect of over 45% in size; note: potency is the fitted concentration of half-maximal effect
Procedure, shortened: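 HepG2-AhR-luc (HG2L7.5c1) cells, 4000/well, were preincubated 5 h at 37C, exposed to compound in qHTS format for 24 hr at 37C, then given CellTiter-Fluor for 30 min; viability was read as fluorescence in the reporter wells.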

[12] = qHTS assay to identify small molecule antagonists of the peroxisome proliferator-activated receptor gamma (PPARg) signaling pathway - cell viability counter screen (AID 743194); note: nearly all actives have a fitted effect of over 55% in size; note: potency is the fitted concentration of half-maximal effect
Procedure, shortened: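 PPARg-UAS-bla HEK293H cells were plated, rested 5 h at 37 C, then treated with compounds plus rosiglitazone (50 nM final) for 17 h at 37 C; viability was then read by CellTiter-Glo luminescence after 30 min at room temperature.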

[13] = qHTS assay for small molecule agonists of the antioxidant response element (ARE) signaling pathway - cell viability counter screen (AID 743203; calls by dose curve; note: nearly all actives have a fitted effect of over 55% in size)
Procedure, shortened: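 Viability counter screen: CellTiter-Glo luminescence, read after 30 min at room temperature, in ARE-bla HepG2 wells. Compound exposure lasted 16 h at 37C/5% CO2, following a 5 h pre-incubation of the cells after plating.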

[14] = qHTS assay for small molecule activators of the heat shock response signaling pathway - cell viability counter screen (AID 743209); note: nearly all actives have a fitted effect of over 50% in size
Procedure, shortened: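 Cytotoxicity counter screen run in the same wells as the heat-shock bla reporter assay: HeLa HSE-bla cells, 5 h compound exposure at 37 C, viability read by CellTiter-Glo luminescence.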

[15] = qHTS assay to identify small molecule antagonists of the estrogen receptor alpha (ER-alpha) signaling pathway - cell viability counter screen (AID 743074; calls by dose curve;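 note: HEK293 cells carrying ER-alpha-UAS-bla reporter stimulated with 17beta-estradiol; nearly all actives have a fitted effect of over 45% in size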; note: potency is the fitted concentration of half-maximal effect)
[16] = molecular target: Peroxisome proliferator-activated receptor gamma (Homo sapiens) (UniProt P37231); assay: qHTS assay to identify small molecule agonists of the peroxisome proliferator-activated receptor gamma (PPARg) signaling pathway (AID 743094; active = well fitted activation curve with a large enough effect in the signal ratio in the repeat runs, not every such curve was filed as active; the % refers to the signal ratio; note: potency is the fitted concentration of half-maximal effect)
Procedure, shortened: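 Agonist activity was taken from a beta-lactamase reporter (FRET substrate, 1 h at room temperature) in HEK293H cells carrying a PPARg UAS-bla construct. Compounds in DMSO were incubated 17 h at 37C after a 5 h cell pre-incubation.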

[17] = qHTS assay for small molecule agonists of the antioxidant response element (ARE) signaling pathway (AID 743202; active = well fitted activation curve with a large enough effect in the signal ratio in the repeat runs, not every such curve was filed as active; the % refers to the signal ratio; note: potency is the fitted concentration of half-maximal effect)
Procedure, shortened: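 Following a 16 h, 37 C exposure of reporter HepG2 cells (ARE-driven beta-lactamase, 2,000 cells/well) to compounds, FRET substrate was applied for 2 h at room temperature and fluorescence intensity recorded.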

[18] = qHTS assay for small molecule activators of the heat shock response signaling pathway (AID 743210; active = well fitted activation curve with a large enough effect in the signal ratio in the repeat runs, with a control signal flat, not every such curve was filed as active; the % refers to the signal ratio; note: potency is the fitted concentration of half-maximal effect; for activation: series mostly up to about 63 µM)
Procedure, shortened: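 Heat shock element–beta-lactamase HeLa reporter cells; qHTS with compounds for 5 h at 37 C; detection by FRET substrate fluorescence after 2.5 h at RT.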

[19] = molecular target: Peroxisome proliferator-activated receptor gamma (Homo sapiens) (UniProt P37231); assay: qHTS assay to identify small molecule antagonists of the peroxisome proliferator-activated receptor gamma (PPARg) signaling pathway (AID 743191; calls by dose curve; note: series mostly up to about 63 µM; nearly all actives have a fitted effect of over 30% in size)
Procedure, shortened: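 GeneBLAzer PPARg UAS-bla HEK293H cells carrying a UAS-driven beta-lactamase reporter were plated at 3000 cells/well, preincubated 5 h at 37C, then given compound for 17 h at 37C; LiveBLAzer B/G FRET substrate was read after 1 h at room temperature.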

Measured: Potency

Peroxisome proliferator-activated receptor gamma (Homo sapiens), sequence (P37231 whole entry, looked up): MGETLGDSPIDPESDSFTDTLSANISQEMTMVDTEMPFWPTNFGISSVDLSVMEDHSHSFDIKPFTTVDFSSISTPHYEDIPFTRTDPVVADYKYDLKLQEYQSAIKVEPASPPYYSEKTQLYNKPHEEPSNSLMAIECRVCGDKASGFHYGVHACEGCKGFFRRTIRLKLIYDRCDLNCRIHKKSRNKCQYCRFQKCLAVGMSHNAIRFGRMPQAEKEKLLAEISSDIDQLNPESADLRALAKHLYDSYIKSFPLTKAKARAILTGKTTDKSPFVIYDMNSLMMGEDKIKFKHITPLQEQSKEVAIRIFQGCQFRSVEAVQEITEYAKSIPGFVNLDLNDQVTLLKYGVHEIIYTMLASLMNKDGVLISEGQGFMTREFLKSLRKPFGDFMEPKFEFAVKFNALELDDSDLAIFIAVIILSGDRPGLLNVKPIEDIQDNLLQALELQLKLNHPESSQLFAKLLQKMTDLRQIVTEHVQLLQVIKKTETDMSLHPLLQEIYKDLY
Aryl hydrocarbon receptor (Homo sapiens), sequence (P35869 whole entry, looked up): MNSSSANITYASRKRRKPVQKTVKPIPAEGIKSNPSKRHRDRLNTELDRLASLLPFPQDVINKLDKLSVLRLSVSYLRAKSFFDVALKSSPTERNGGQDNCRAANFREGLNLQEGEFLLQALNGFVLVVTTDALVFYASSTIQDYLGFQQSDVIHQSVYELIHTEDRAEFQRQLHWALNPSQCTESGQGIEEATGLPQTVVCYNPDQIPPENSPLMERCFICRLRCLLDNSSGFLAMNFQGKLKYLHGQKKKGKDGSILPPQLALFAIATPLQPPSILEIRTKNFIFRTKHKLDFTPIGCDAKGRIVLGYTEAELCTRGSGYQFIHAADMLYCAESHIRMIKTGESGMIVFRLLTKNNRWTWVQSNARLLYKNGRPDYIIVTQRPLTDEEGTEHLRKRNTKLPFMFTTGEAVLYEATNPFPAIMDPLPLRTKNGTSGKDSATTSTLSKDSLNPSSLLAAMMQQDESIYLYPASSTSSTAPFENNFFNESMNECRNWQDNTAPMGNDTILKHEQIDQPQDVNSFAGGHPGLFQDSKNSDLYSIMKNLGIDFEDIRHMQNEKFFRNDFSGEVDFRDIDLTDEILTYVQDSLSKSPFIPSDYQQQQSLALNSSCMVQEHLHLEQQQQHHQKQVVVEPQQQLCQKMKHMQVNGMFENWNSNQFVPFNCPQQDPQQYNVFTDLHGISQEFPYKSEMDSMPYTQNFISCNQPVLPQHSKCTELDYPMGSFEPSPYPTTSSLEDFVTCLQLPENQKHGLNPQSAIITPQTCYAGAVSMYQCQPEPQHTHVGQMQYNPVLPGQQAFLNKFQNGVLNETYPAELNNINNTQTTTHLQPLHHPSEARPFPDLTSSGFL
Aromatase (Homo sapiens), sequence (P11511 whole entry, looked up): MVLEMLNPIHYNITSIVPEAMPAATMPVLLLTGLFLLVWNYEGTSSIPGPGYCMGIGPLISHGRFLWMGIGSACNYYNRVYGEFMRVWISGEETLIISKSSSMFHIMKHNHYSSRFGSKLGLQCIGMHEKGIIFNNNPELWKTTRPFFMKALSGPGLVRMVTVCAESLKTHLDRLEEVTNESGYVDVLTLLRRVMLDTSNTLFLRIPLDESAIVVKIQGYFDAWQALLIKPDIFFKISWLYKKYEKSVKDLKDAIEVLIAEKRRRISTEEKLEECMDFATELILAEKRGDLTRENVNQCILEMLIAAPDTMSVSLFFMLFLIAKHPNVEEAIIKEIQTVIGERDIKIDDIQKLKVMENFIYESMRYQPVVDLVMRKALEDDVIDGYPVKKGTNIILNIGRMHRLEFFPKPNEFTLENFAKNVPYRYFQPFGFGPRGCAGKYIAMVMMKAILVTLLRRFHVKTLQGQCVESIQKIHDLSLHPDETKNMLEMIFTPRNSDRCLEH
Estrogen receptor (Homo sapiens), sequence (P03372 whole entry, looked up): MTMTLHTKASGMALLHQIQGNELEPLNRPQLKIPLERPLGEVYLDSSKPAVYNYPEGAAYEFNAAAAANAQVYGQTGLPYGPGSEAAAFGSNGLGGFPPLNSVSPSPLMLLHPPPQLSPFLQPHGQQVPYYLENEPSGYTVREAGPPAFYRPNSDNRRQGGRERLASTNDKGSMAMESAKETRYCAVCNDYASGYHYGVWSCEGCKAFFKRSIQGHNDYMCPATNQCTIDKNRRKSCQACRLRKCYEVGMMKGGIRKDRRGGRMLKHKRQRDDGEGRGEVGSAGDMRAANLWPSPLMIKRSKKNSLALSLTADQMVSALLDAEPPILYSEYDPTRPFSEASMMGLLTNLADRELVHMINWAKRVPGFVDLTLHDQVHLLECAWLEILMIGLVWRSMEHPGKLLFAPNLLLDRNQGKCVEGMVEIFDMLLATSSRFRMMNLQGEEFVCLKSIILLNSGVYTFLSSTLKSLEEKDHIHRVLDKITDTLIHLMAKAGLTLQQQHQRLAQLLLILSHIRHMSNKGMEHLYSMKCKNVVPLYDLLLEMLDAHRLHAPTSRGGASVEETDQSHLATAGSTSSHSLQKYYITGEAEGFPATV

CC(C)(c1ccccc1)c1ccc(Nc2ccc(C(C)(C)c3ccccc3)cc2)cc1
active: [4] 61.7 µM [cytotoxic]
inactive: [1] | [2] | [3] | [5] | [6] | [7] | [8] | Aromatase (Homo sapiens) | [9] | [10] | [11] | [12] | [13] | [14]

CN(C)c1ccc(C(=C2C=CC(=[N+](C)C)C=C2)c2ccccc2)cc1
inactive and 9.69 µM (active): [8]
inactive: [3] | [10]
inactive and 1.93 µM (active): [11]
active: [1] 7.5 µM and 68.6 nM | [2] 6.68 µM and 48.6 nM | [15] 1.1 µM | Aromatase (Homo sapiens) 243 nM | [9] 1.93 µM | [16] 26.8 µM | [12] 61.7 nM and 668 nM

CC(C)CCOC(=O)c1ccc(N(C)C)cc1
inactive: [1] | [2] | [3] | [4] | [15] | [5] | [8] | Aromatase (Homo sapiens) | [9] | [11] | [16] | [12] | [17] | [13] | [14] | [18]
active: [6] 11.9 µM

CC(N)=O
inactive: [1] | [2] | [3] | [15] | [8] | Aromatase (Homo sapiens) | [9] | [10] | [11] | [16] | [17] | [13] | [14] | [18]

O=C(Cl)c1cccc(C(=O)Cl)c1
inactive: [1] | [2] | [3] | [15] | [8] | Aromatase (Homo sapiens) | [9] | [10] | [11] | [16] | [19] | [12] | [17] | [13] | [14] | [18]

c1cc(C(c2ccc(OCC3CO3)cc2)C(c2ccc(OCC3CO3)cc2)c2ccc(OCC3CO3)cc2)ccc1OCC1CO1 (configuration not stated)
active: [1] 48.5 µM | [2] 20.1 µM and 21.7 µM | [6] 20.1 µM and 21.7 µM
inactive: [3] | [4] | [15] | [5] | [8] | Aromatase (Homo sapiens) | [9] | [11] | [12] | [14]

CCC(=O)/C=C/C1C(C)=CCCC1(C)C (configuration not stated)
inactive: [1] | [2] | [3] | [15] | [8] | Aromatase (Homo sapiens) | [9] | [10] | [11] | [16] | [12] | [17] | [13] | [14] | [18]

BrC1CCC(Br)C(Br)CCC(Br)C(Br)CCC1Br (configuration not stated)
inactive: [3] | [4] | [5] | [7] | [8] | [10] | [11] | [16] | [14]
active: [1] 5.43 µM and 20.6 µM | [2] 4.84 µM and 13 µM | [15] 48.8 µM | [12] 16.5 µM

CC(C(O)c1ccc(O)cc1)N1CCC(Cc2ccccc2)CC1 (configuration not stated)
active: [1] 21.1 µM | [2] 23.7 µM
inactive: [3] | [4] | [15] | [5] | [6] | Aromatase (Homo sapiens) | [9] | [10] | [11] | [16] | [19] | [12] | [17] | [13] | [14] | [18]

CCc1ccc(C(c2ccc(CC)cc2)C(Cl)Cl)cc1
inactive: [1] | [2] | [3] | [4] | [5] | [7] | [8] | Aromatase (Homo sapiens) | [9] | [10] | [11] | [16] | [12] | [17] | [14] | [18]

O=c1n(CC2CO2)c(=O)n(CC2CO2)c(=O)n1CC1CO1 (configuration not stated)
inactive and 34.2 µM (active): [9]
inactive: [3] | [15] | [5] | [6] | [8] | [10] | [11] | [12] | [13] | [14]
active: [1] 12.1 µM and 27.3 µM | [2] 6.68 µM and 8.58 µM and 4.33 µM | [17] 4.33 µM | [18] 35.8 µM and 43.6 µM
inactive and 48.3 µM (active): Aromatase (Homo sapiens)

CC(C)(C)NC(=O)[C@@H]1CN(Cc2cccnc2)CCN1C[C@@H](O)C[C@@H](Cc1ccccc1)C(=O)N[C@H]1c2ccccc2C[C@H]1O
inactive: [1] | [3] | [15] | [8] | [10] | [11] | [12] | [17] | [13] | [14] | [18]
active: [9] 26.6 µM
29.8 µM (active) and inactive: Aromatase (Homo sapiens)
